The results in this text go back to PubChem BioAssay (NCATS).

Molecules are shown by their SMILES. Results filed as inconclusive are left out. Where a call stands in place of a potency, no number is given. The source made the active and inactive calls. The call rests on the fitted dose curve; in most records, active means well fitted curve in the direction sought with a large enough effect; inconclusive means small, poorly fitted or top-dose-only effect, or another doubt; inactive means no such curve, though single readings can be large; an effect the other way counts as inactive or inconclusive.

The nature of test [1]: qHTS to identify inhibitors of the type 1 interferon - major histocompatibility complex class I in skeletal muscle: primary screen against the NCATS LOPAC collection (AID 1347405).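 Further: lytic HiBiT luminescence reporting HLA-B protein level.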 Further: potency means the concentration at half of the fitted maximal effect. The procedure, abridged:
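CRISPR-engineered immortalized human myoblasts (C25cl48) with HiBiT fused to endogenous HLA-B*08:01, stimulated with 4 ng/ml IFN-beta. LOPAC compounds tested as a 7-point 1:4.3 titration (top 46 uM final), 24 h at 37 C; lytic HiBiT luminescence read.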

Test [2] in a line: qHTS for inhibitors of adenylyl cyclases using a fission yeast platform: a pilot screen against the NCATS LOPAC library (AID 1347410). The procedure, abridged: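 Read-out: fbp1-GFP fluorescence by laser scanning cytometry (488 nm laser), a gain of signal when AC/cAMP-PKA signalling is inhibited. Strain CHP2027 expressing AC9, GNAS and PDE4D2; compounds at up to 57 µM; 18 h, 30C.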
In general terms: In qHTS, concentration-response curves come from the screen itself.

The nature of test [3]: Validation qHTS assay for inhibitors of Activation Induced Cytidine Deaminase (AID): UDG Counterscreen signal (AID 1347427). Put shortly:
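Counterscreen read of UDG activity (2 U/mL, 4/3x) in the FRET deamination format with AID (1 uM, 4/3x), DJC20/DJC23 substrates (250 nM, 4x), 4 h at room temperature. NaOH stop, fluorescence at 560 ex/665 em.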

Test [4] can be described thus: qHTS to identify inhibitors of the type 1 interferon - major histocompatibility complex class I in skeletal muscle: primary screen against the NCATS Mechanism Interrogation Plate v5.0 (MIPE) Libary (AID 1347411). Further: nearly all actives have a fitted effect of over 65% in size. The procedure, abridged: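 Immortalized human myoblasts (C25cl48) with HiBit knocked into endogenous HLA-B*08:01 were stimulated with 4 ng/ml IFN-beta and given compounds in 11-point 1:3 titration from 46 uM. After 24 h at 37 C, lytic HiBiT luminescence was read.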

Turning to `NC(=O)c1ccccc1`, the Potency entry in test [1] was “inactive”. In addition, in test [2], the compound was classed as inactive.
For `CC(C)NCC(O)COc1ccc(CC(N)=O)cc1` (stereo not drawn), the Potency result in test [1] was “inactive”.
Regarding `CN1CCN(c2nc3cc(C(F)(F)F)ccc3n3cccc23)CC1`, the Potency entry in test [1] and in test [3] was “inactive” throughout. Moreover, in test [2], the compound was called inactive.
Take `c1ccc(C(NCc2cccnc2)(c2ccccc2)c2ccccc2)cc1`: in test [1], the Potency result is “inactive”. Further, the outcome in test [2] was inactive.
In the case of `CCCc1c(OCCCOc2ccc(OCC(=O)O)cc2)ccc(C(C)=O)c1O`, the Potency result in test [1] and in test [3] was “inactive” throughout. Also, the call in test [2] and in test [4] was inactive.
As to `CC[n+]1c(/C=C/C=C2/N(C)c3ccccc3C2(C)C)sc2ccccc21`, the Potency in test [1] was 5.01 µM (active). Further, the call in test [2] was inactive. Besides, the Potency result in test [3] is “inactive”.
Consider `Cc1ccc([N+](=O)[O-])cc1S(=O)(=O)N(C)C`, for which, in test [1], the Potency result is “inactive”. The compound was classed as inactive in test [2].
As to `COC1(C2=NCCN2)COc2ccccc2O1` (stereo not drawn), the Potency result in test [1] is “inactive”. In test [2], the compound was classed as inactive.
As to `CCOC(=O)C12CC1/C(=N/O)c1ccccc1O2` (stereo not drawn), the Potency entry in test [1] was “inactive”. Further, the outcome in test [2] was inactive.
Consider `O=C(O)C1CN(CCCP(=O)(O)O)CCN1` (stereo not drawn), for which, in test [1], the Potency entry was “inactive”. Moreover, the compound was classed as inactive in test [2].
As for `NC(=O)CC[C@H](N)C(=O)O`, the Potency entry in test [1] and in test [3] was “inactive” in each case. Moreover, the result in test [2] was inactive.
For `NC(=O)c1cc[n+](CC2=C(C(=O)O)N3C(=O)[C@@H](NC(=O)[C@@H](c4ccccc4)S(=O)(=O)[O-])[C@H]3SC2)cc1`, the Potency entry in test [1] and in test [3] was “inactive” in each case. Also, the outcome in test [2] was inactive.
Regarding `N#Cc1cc2nc(O)c(O)nc2cc1[N+](=O)[O-]`, the Potency entry in test [1] and in test [3] was “inactive” each time. For the same compound, the call in test [2] was inactive.
For the compound `CC(=O)/C(C)=N/O`, the Potency entry in test [1] and in test [3] was “inactive” in each case. The result in test [2] was inactive.
In the case of `O=C1C2C=CC=CC2=NC(=S)N1CCN1CCC(=C(c2ccc(F)cc2)c2ccc(F)cc2)CC1` (stereo not drawn), the Potency entry in test [1] and in test [3] was “inactive” each time. The call in test [2] was inactive.
`N#C/C(=C\c1ccc(O)c(O)c1)C(=O)NCCCNC(=O)/C(C#N)=C/c1ccc(O)c(O)c1`: the Potency entry in test [1] and in test [3] was “inactive” each time. Further, in test [2], the result was inactive.
In the case of `O=C(O)C1CCNCC1`, the Potency result in test [1] and in test [3] was “inactive” each time. For the same compound, the compound was classed as inactive in test [2].
For `O=C(O)CCC/C=C\C[C@@H]1[C@@H](/C=C/[C@H](O)C2Cc3ccccc3C2)[C@@H](F)C[C@@H]1O`, the Potency entry in test [1] and in test [3] was “inactive” throughout. The compound was called inactive in test [2].
Consider `CN1Cc2sccc2C(c2ccc(O)c(O)c2)C1` (stereo not drawn), for which the Potency entry in test [1] and in test [3] was “inactive” throughout. Also, the compound was called inactive in test [2].
With `Cc1nc(N=Nc2ccc(S(=O)(=O)O)cc2S(=O)(=O)O)c(COP(=O)(O)O)c(C=O)c1O`, the Potency result in test [1] and in test [3] was “inactive” throughout. Moreover, the result in test [2] was inactive.
`NC1(C(=O)O)CCCCC1`: the Potency result in test [1] and in test [3] was “inactive” throughout. For the same compound, in test [2], the compound was called inactive.
Consider `N=C(N)SCCN`, for which the Potency entry in test [1] and in test [3] was “inactive” throughout. In addition, in test [2], the outcome was inactive.
As for `O=C(O)C1=CCCN(CCON=C(c2ccccc2)c2ccccc2)C1`, the Potency entry in test [1] and in test [3] was “inactive” each time. In test [2], the call was inactive.
On to `O=[N+]([O-])c1cccc2c(Br)[nH]nc12`, for which the Potency result in test [1] and in test [3] was “inactive” throughout. The result in test [2] was inactive.
For `Nc1ncnc2c1ncn2C1CCCC1`, the Potency entry in test [1] and in test [3] was “inactive” in each case. Moreover, in test [2], the outcome was inactive.
